Where “and” joins values, the source holds several entries; their conditions need not be identical. Equal entries are not always repeated. Hit rate of the full screen: of about 5,500 compounds, about 2,000 (36%) were called active. Inconclusive results (about 18%) are left out. No stated cut-off is given here; in the data, active means normalized growth mostly below about 0.91 (no sharp cut-off); inconclusive means no clear call, values can overlap the other calls; inactive means mostly above about 0.92. The list shows a part of the results.
Assay: chemical genetic growth profiling, strain panel (AID 1159580);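 further: tested at 20 µM; growth read once vehicle control cultures reached saturation at 30 °C; 1 = growth at the plate median or of vehicle wells; lower values mean less growth of the strain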
Conditions: S. cerevisiae deletion strains, growth OD

Measured: normalized growth

CCN(CC)CCNC(=O)c1cc(Br)c(N)cc1OC
inactive: locus YAL021C, strain ccr4, hits give low values 0.984 | locus YAL026C, strain drs2, hits give low values 0.997 | locus YAL030W, strain snc1, hits give low values 0.997 | locus YBL061C, strain skt5, hits give low values 0.992 | locus YBR009C, strain hhf1, hits give low values 1.02 | locus YBR021W, strain FUR4, hits give low values 1.03 | locus YBR023C, strain chs3, hits give low values 0.992 | locus YBR171W, strain sec66, hits give low values 0.983 | locus YBR229C, strain ROT2, hits give low values 0.957 | locus YBR231C, strain swc5, hits give low values 0.981 | locus YBR279W, strain paf1, hits give low values 0.991 | locus YCL011C, strain gbp2, hits give low values 0.978 | locus YCL016C, strain dcc1, hits give low values 0.992 | locus YCL029C, strain bik1, hits give low values 0.989 | locus YCL061C, strain MRC1, hits give low values 0.984 | locus YCL069W, strain vba3, hits give low values 0.987 | locus YCR088W, strain abp1, hits give low values 0.981 | locus YDL005C, strain med2, hits give low values 0.989 | locus YDL035C, strain GPR1, hits give low values 0.986 | locus YDL040C, strain nat1, hits give low values 1 | locus YDL074C, strain BRE1, hits give low values 0.947 | locus YDL101C, strain DUN1, hits give low values 0.976 | locus YDL134C, strain PPH21, hits give low values 1.01 | locus YDL185W, strain tfp1, hits give low values 0.983 | locus YDL192W, strain arf1, hits give low values 0.983 | locus YDR001C, strain nth1, hits give low values 0.979 | locus YDR069C, strain doa4, hits give low values 1.01 | locus YDR101C, strain arx1, hits give low values 0.979 | locus YDR137W, strain rgp1, hits give low values 1.04 | locus YDR159W, strain sac3, hits give low values 1 | locus YDR162C, strain NBP2, hits give low values 1 | locus YDR195W, strain ref2 0.967 | locus YDR297W, strain sur2, hits give low values 0.976 | locus YDR318W, strain mcm21, hits give low values 1 | locus YDR334W, strain swr1, hits give low values 0.954 | locus YDR335W, strain msn5, hits give low values 0.987 | locus YDR388W, hits give low values 0.989 | locus YDR392W, strain spt3, hits give low values 0.932 | locus YDR502C, strain sam2, hits give low values 0.983 | locus YEL003W, strain gim4, hits give low values 0.979 | locus YEL037C, strain rad23, hits give low values 0.985 | locus YEL061C, strain CIN8 (second series), hits give low values 0.982 | locus YEL061C, strain CIN8, hits give low values 0.978 | locus YER015W, strain faa2, hits give low values 0.986 | locus YER016W, strain bim1, hits give low values 0.997 | locus YER110C, hits give low values 0.978 | locus YER111C, strain swi4, hits give low values 1.01 | locus YER155C, strain BEM2 (second series), hits give low values 1 | locus YER155C, strain BEM2, hits give low values 1 | locus YER167W, strain BCK2, hits give low values 1.01 | locus YFR010W, strain ubp6, hits give low values 0.984 | locus YGL078C, strain dbp3, hits give low values 0.974 | locus YGL086W, strain mad1, hits give low values 0.98 | locus YGL167C, strain pmr1, hits give low values 0.98 | locus YGL173C, strain kem1, hits give low values 0.991 | locus YGL227W, strain vid30, hits give low values 0.995 | locus YGL240W, strain doc1, hits give low values 0.993 | locus YGL248W, strain PDE1, hits give low values 0.971 | locus YGL253W, strain hxk2, hits give low values 0.982 | locus YGR078C, strain PAC10, hits give low values 0.975 | locus YGR135W, strain pre9, hits give low values 1.04 | locus YGR252W, strain gcn5, hits give low values 1.02 | locus YHR013C, strain ard1, hits give low values 0.972 | locus YHR027C, strain rpn1, hits give low values 0.976 | locus YHR030C, strain SLT2, hits give low values 0.997 and 0.978 | locus YHR079C, strain IRE1 (second series), hits give low values 0.989 | locus YHR079C, strain IRE1, hits give low values 1 | locus YHR094C, strain hxt1, hits give low values 0.985 | locus YHR129C, strain ARP1, hits give low values 1 | locus YHR142W, strain chs7, hits give low values 0.97 | locus YHR200W, strain rpn10, hits give low values 0.994 | locus YIL066C, strain RNR3, hits give low values 0.965 | locus YIL073C, strain SPO22, hits give low values 1.04 | locus YIL125W, strain kgd1, hits give low values 0.985 | locus YIR030C, strain dcg1, hits give low values 0.986 | locus YJL092W, strain hpr5, hits give low values 0.973 | locus YJL095W, strain BCK1 (second series), hits give low values 0.99 | locus YJL095W, strain BCK1, hits give low values 0.962 and 0.993 | locus YJL115W, strain asf1, hits give low values 0.966 | locus YJL129C, strain trk1, hits give low values 0.99 | locus YJL134W, strain LCB3, hits give low values 0.994 | locus YJL154C, strain vps35, hits give low values 0.986 | locus YJL164C, strain tpk1, hits give low values 1.01 | locus YJL166W, strain qcr8, hits give low values 0.998 | locus YJL168C, strain set2, hits give low values 0.987 | locus YJL187C, strain SWE1 (second series), hits give low values 0.944 | locus YJL187C, strain SWE1, hits give low values 0.993

Reference: PubChem BioAssay AID1159580 (chemical genetic matrix, 2015)
